Cruzain inh noDet = blocks cruzain activity in detergent-free assay; P25779; purified cruzain, Z-FR-AMC fluorescence, no detergent; Potency, µM, usual class: inhibitors; actives 2.3% (n = 200,000); AID 1476; also: nearly all actives have a fitted effect of over 40% in size
Target sequence (P25779 123-467 limits assumed): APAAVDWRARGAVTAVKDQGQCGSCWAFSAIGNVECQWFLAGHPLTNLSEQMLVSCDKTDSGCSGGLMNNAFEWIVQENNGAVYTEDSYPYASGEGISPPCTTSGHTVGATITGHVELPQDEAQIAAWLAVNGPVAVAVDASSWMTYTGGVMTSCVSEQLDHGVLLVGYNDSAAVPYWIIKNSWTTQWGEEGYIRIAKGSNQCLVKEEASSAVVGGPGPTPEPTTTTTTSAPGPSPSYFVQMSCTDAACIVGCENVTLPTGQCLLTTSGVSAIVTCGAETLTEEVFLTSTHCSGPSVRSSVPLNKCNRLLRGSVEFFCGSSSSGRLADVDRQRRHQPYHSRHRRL
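Detergent-free condition (0.00005% Triton X-100) in acetate buffer pH 5.5 with DTT. 1.5 nM enzyme and compound were pre-mixed 15 min, then 2 uM Z-FR-AMC substrate added; reaction progress from fluorescence change between first and third reads (60 s).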
Cruzain inh Det = cruzain (T. cruzi) inhibition with detergent. P25779. purified cruzain, Z-FR-AMC fluorescence, 0.01% Triton. Potency, µM, actives largely listed as inhibitors. actives 0.43% (n = 200,000). AID 1478; also: nearly all actives have a fitted effect of over 40% in size
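Sodium acetate buffer (100 mM, pH 5.5) containing 5 mM DTT and 0.01% Triton X-100 hosted 1.5 nM cruzain and test compound for 15 min at room temperature. Cleavage of 2 uM Z-FR-AMC was then tracked by fluorescence.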
Each line names hits and unclear results; the compound was inactive in the other large screens. Compounds with a hit are over-represented: about 2.6% of the library has one in this group of screens. Calls follow the shape of the dose curve; as a rule, active = well fitted curve in the direction sought with a large enough effect; inconclusive = small, poorly fitted or top-dose-only effect, or another doubt; inactive = no such curve, though single readings can be large; an effect the other way counts as inactive or inconclusive.

CC(Nc1oc(-c2ccc(COc3ccccc3)o2)nc1C#N)c1ccccc1 (stereo unspecified)	Cruzain inh noDet 20µM
O=C(c1csnn1)N1CCC2(CC1)CN(c1ccncc1)C2	none
CCCc1ccc(-c2cc(C(=O)N/N=C/c3ccc([N+](=O)[O-])o3)c3ccccc3n2)cc1	Cruzain inh noDet 16µM
Cc1ccc(-c2nnn(CC(=O)N(c3cccc(O)c3)C(C(=O)NC(C)(C)C)c3cccs3)n2)o1 (stereo unspecified)	none
Cc1cccc(C2=NN(c3ccc(Br)cc3)[C@@H](C(=O)N3CCOC3=O)[C@@H]2c2ccc([N+](=O)[O-])cc2)c1	Cruzain inh noDet 6.31µM
O=C(NCCCCc1ccccc1)c1nn(-c2ccccc2)nc1CO	none
Cc1ccccc1-c1nccc(-n2ccnc2)n1	none
C[C@@H](C(=O)O)c1cccc(C(=O)c2ccccc2)c1	none
CCc1cccc(NC(=O)CN2C(=O)COc3ccc(S(=O)(=O)N4CCC(C)CC4)cc32)c1	none
O=C(CSc1ncc(S(=O)(=O)c2ccc(Cl)cc2)c(=O)[nH]1)Nc1cccc(C(F)(F)F)c1	Cruzain inh Det inconclusive
Cc1nc(NC(=O)c2ccccc2)sc1-c1csc(NCc2ccccc2)n1	Cruzain inh noDet inconclusive
Fc1ccc(Nc2nc(-c3ccoc3)nc3ccccc23)cc1	Cruzain inh noDet 25µM
COc1cc(C(=O)N2CCc3c([nH]c4ccccc34)C2c2ccccc2)cc(OC)c1OC (stereo unspecified)	Cruzain inh noDet inconclusive
C=Cc1ccccc1C=C	none
Cc1cccc(N2CC(C(=O)Nc3nnc(SCC(=O)Nc4cc(C)on4)s3)CC2=O)c1 (stereo unspecified)	Cruzain inh noDet 10µM
CC(=O)N1CCN(S(=O)(=O)c2cccc(C(=O)Nc3nc4c(s3)CCCC4)c2)CC1	Cruzain inh noDet inconclusive
Cc1ccc(C(=O)NCC(=O)OCC(=O)c2ccc(C)c([N+](=O)[O-])c2)cc1	Cruzain inh noDet 12.6µM, Cruzain inh Det 15.8µM
COc1ccccc1NS(=O)(=O)c1cc(NC(=O)Nc2ccccc2)ccc1N1CCCCC1	Cruzain inh noDet 3.2µM
Cc1ccc2nc(/C(C#N)=C\c3ccc(Oc4ccc([N+](=O)[O-])cn4)cc3)[nH]c2c1	Cruzain inh noDet 10µM
CCOC(=O)c1ccccc1NC(=O)CSc1cn(CC(=O)N2CCOCC2)c2ccccc12	none
Cc1ccccc1NC(=O)c1oc2c(c1C)-c1nn(Cc3cccc(Cl)c3)cc1CC2	none
CN(C)/C=C(\C=N\OCc1ccc(Cl)cc1Cl)C(=O)Nc1ccc(Cl)c(Cl)c1	Cruzain inh noDet 20µM
COc1ccc(OC(=O)c2nc(SCc3ccc(C)cc3)ncc2Cl)cc1	Cruzain inh noDet 20µM
Cc1ccccc1-c1cc(C(=O)Nc2sc(C)c(C)c2C(N)=O)c2ccccc2n1	Cruzain inh noDet 20µM
CC(C)(C)c1ccc(CN2N=Nc3ccccc3S2(=O)=O)cc1	Cruzain inh noDet inconclusive
N#C/C(=C\c1cc([N+](=O)[O-])c(N2CCOCC2)cc1N1CCOCC1)c1nc2ccccc2[nH]1	Cruzain inh noDet inconclusive
CN(C)CCNS(=O)(=O)N(C)C	none
O=C(Nc1nc(-c2ccncc2)cs1)C1c2ccccc2Oc2ccccc21	Cruzain inh noDet inconclusive
NC(CCl)=N[C@H]1CN2CCC1CC2	none
c1ccc(CNc2nc(-c3ccoc3)nc3ccccc23)cc1	Cruzain inh noDet 25µM
COc1cc(NC(=O)CC(C)S(=O)(=O)c2ccc3c(c2)CCN3C(C)=O)cc(OC)c1OC (stereo unspecified)	none
Cc1cccc(NC(=O)c2ccc(F)c(S(=O)(=O)N3CCN(c4ccc(F)cc4)CC3)c2)c1	Cruzain inh noDet inconclusive
CCOc1cc(/C=C(/C#N)c2nc3ccccc3[nH]2)ccc1Oc1ccc([N+](=O)[O-])cn1	none
Cc1nc(-c2ccc(S(=O)(=O)N3CCCCCC3)cc2)cs1	none
CCC(=O)CCC(=O)c1ccc2ccccc2c1	none
CCSc1nnc(NC(=O)c2cc(-c3ccc(C)c(C)c3O)n[nH]2)s1	Cruzain inh noDet 3.98µM
CN1CCN(Cc2nc3c(c(=O)[nH]c(=O)n3C)n2Cc2c(F)cccc2Cl)CC1	none
O=C(Nc1ccc(F)cc1)Nc1ccc(N2CCCC2)c(S(=O)(=O)Nc2ccccc2Cl)c1	Cruzain inh noDet 3.2µM
COc1ccccc1NS(=O)(=O)c1cc(NC(=O)c2cccs2)ccc1N1CCCC1	Cruzain inh noDet inconclusive
COc1cc(C(=O)ON=C2C=C(C)C(=O)C(C)=C2)cc(OC)c1OC	Cruzain inh noDet inconclusive, Cruzain inh Det 3.55µM
Cc1cc(NC(=O)CSc2nnc(Nc3ccccc3)s2)no1	Cruzain inh noDet 15.8µM
CCOC(=O)c1ccc2ncc3c(-c4ccccc4)nn(-c4ccc(F)c(Cl)c4)c3c2c1	none
CCNc1ccc(C(=O)OCC(=O)NCc2ccc(C)cc2)cc1[N+](=O)[O-]	none
COCCN1CN=C(Nc2nc3ccccc3o2)NC1	none
Cc1ccc2nc(/C(C#N)=C\c3cc(C)n(-c4cccc([N+](=O)[O-])c4)c3C)[nH]c2c1	Cruzain inh noDet 25.1µM
CCn1c(C)cc(/C=C2/NC(=O)N(Cc3ccccc3F)C2=O)c1C	Cruzain inh noDet inconclusive
Cc1ccc(S(=O)(=O)Nc2ccccc2C(=O)OC(C)C(=O)Nc2ccc3ccccc3c2)cc1[N+](=O)[O-] (stereo unspecified)	Cruzain inh noDet 7.94µM
Cc1cc(NC(=O)Nc2ccc(N(C)C)cc2)c2cc(F)cc(F)c2n1	Cruzain inh noDet inconclusive
CCOC(=O)c1ccc(N2C(=O)c3[nH]nc(-c4ccc(C)cc4)c3C2c2ccc(O)c(OCC)c2)cc1 (stereo unspecified)	Cruzain inh noDet inconclusive
CCOc1ccc(/C=C2/SC(=S)N(n3c(C)ccc3C)C2=O)cc1	none
COC(=O)C1=C(C)OC(N)=C(C#N)C1c1c(C)nn(-c2ccccc2)c1Cl (stereo unspecified)	none
CCC(=O)Nc1ncnc2ncn(C(=O)CC)c12	none
O=C(Nc1nc(-c2cccnc2)cs1)c1ccc(S(=O)(=O)N2CCOCC2)cc1	none
Cc1ccc(-c2cn3c(n2)sc2cc(C(=O)NC4CCCc5ccccc54)ccc23)cc1 (stereo unspecified)	none
Cc1ccc(NC(=O)C2CC(=O)N/C(=N/N=C/c3ccco3)S2)cc1C (stereo unspecified)	Cruzain inh noDet 13µM
CCSc1nnc(NC(=O)c2ccccc2)s1	none
CC(=O)NCC(=O)OCC(=O)c1ccc(C)c(C)c1	none
CC1c2nc3ccccc3n2C(CC(=O)NCc2ccccn2)C(=O)N1Cc1ccccc1 (stereo unspecified)	Cruzain inh noDet 12.6µM
O=C(Nc1ccc(C(=O)N2CCN(c3ccc(Cl)cc3)CC2)cc1)c1nsc2ccccc12	none
NCc1ccc(-c2nc3ccccc3o2)cc1	Cruzain inh noDet 12.6µM
C[C@H](NCCN(C)C)[C@@H]1CCC2C3CCc4cc(O)ccc4[C@H]3CCC21C (stereo partly specified)	none
Cc1cccc(N2CCN(C(=O)CS(=O)(=O)Cc3nc(-c4ccccc4C)oc3C)CC2C)c1 (stereo unspecified)	Cruzain inh noDet inconclusive
C=C(C)OC(C)=O	none
CCc1ccc(/C=C(\Cl)c2nc3cc(Cl)ccc3c(=O)[nH]2)cc1	Cruzain inh noDet 10µM
